Results reported in the supplement of paper PMC12636033.
± gives the standard deviation of the averaged measurements. Whole data set: some 33,000 sequences, median “E-score (rank enrichment, -0.5 to 0.5)” near -0.0068, cut for the highest 2% near 0.24. What follows is part of a selection rich in the highest values, with near analogues and random picks from the rest.

system: muMax20 (Max(13-93) K31hArg/K57hArg, M65Nle); assay: PBM 8-mer E-score (E-score (rank enrichment, -0.5 to 0.5)); higher = stronger preferential binding
Method: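 Protein binding microarray (universal PBM chip covering all 10-mers in fixed probe flanks) with chemically synthesized human Max(13-93) bHLH-LZ analogs (not full-length Max) bearing noncanonical residues (hArg, Tha, Aib, Nle at 65) and aromatic Cys staples. Read-out per 8-mer (and its reverse complement): E-score (rank-based enrichment, -0.5 to 0.5) and Z-score of median probe intensity.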

Sequence	PBM 8-mer E-score
ACGCTGAA	-0.171 ± 0.049
AAACTAAC	0.121 ± 0.026
ATAAAGTG	0.0933 ± 0.062
CACTCGCG	-0.0815 ± 0.047
ATCCCTGG	-0.185 ± 0.058
AGCTTTGC	-0.066 ± 0.034
AACAAGTC	0.141 ± 0.024
CCCACGCC	-0.00197 ± 0.078
CGTACCCC	0.134 ± 0.012
ACATGGCG	0.175 ± 0.045
GAGTAACA	0.164 ± 0.033
GCTCACCA	-0.15 ± 0.068
CATCTTCC	0.14 ± 0.005
ATGTGTTC	-0.0235 ± 0.019
CGCATCTA	0.176 ± 0.0097
CAAGCTCG	-0.109 ± 0.086
AGCGTTTG	-0.169 ± 0.14
AGTGTGTC	-0.0164 ± 0.029
GATGAATA	0.24 ± 0.097
CTTCCCTC	0.0647 ± 0.025
ACGGTTCA	-0.138 ± 0.047
GTAGACAA	0.173 ± 0.061
GCAGAGCA	-0.187 ± 0.06
GGGTCAAC	-0.0771 ± 0.079
ACATGAAT	0.24 ± 0.04

Sequence	PBM 8-mer E-score
GAACATAA	0.123 ± 0.095
GCCCTACA	-0.127 ± 0.021
TAGACTCA	-0.163 ± 0.0053
AGAAGCAA	0.1 ± 0.028
ATGCATGG	0.132 ± 0.097
ACGTGATG	0.294 ± 0.05
CTAAGTGC	-0.0257 ± 0.067
ATCTTGAG	0.251 ± 0.011
ATACTAGG	0.138 ± 0.032
AGTTGCAT	0.287 ± 0.067
CTATGTGA	0.0996 ± 0.088
ACGTGTGA	0.19 ± 0.11
GAAGGTGC	-0.0729 ± 0.043
CTATATGA	0.109 ± 0.074
AATACTAT	0.265 ± 0.077
ATTTCCTA	0.137 ± 0.029
AACATGTG	0.353 ± 0.042
CAATCGCG	-0.0427 ± 0.086
ACTATATG	0.191 ± 0.089
AACATTGT	0.236 ± 0.013
AGCTTGGG	-0.0797 ± 0.022
CATAACGA	0.0556 ± 0.017
GTTTTCAA	0.258 ± 0.079
ATTCCACA	0.101 ± 0.1
CAAGGTAC	0.0659 ± 0.12

Sequence	PBM 8-mer E-score
CTCATGTA	0.0357 ± 0.054
ACTGATTA	0.0963 ± 0.055
ACGGCCGG	-0.2416 ± 0.0019
AACTTATG	0.0994 ± 0.081
ACGATTAA	0.0506 ± 0.14
CTAATAAG	0.119 ± 0.044
TCAAGAAA	0.103 ± 0.021
CCGTCGTC	-0.109 ± 0.011
CCATGTTC	-0.0553 ± 0.12
GTACCATA	0.0347 ± 0.038
CATCTCAC	-0.0239 ± 0.23
CGTATCTA	-0.0745 ± 0.11
GTTAAGTA	0.063 ± 0.021
AAATGTAC	0.238 ± 0.048
TATACATA	0.237 ± 0.023
AAAGTATA	0.315 ± 0.012
GACGTTGA	0.0147 ± 0.11
ACGTGGAG	0.245 ± 0.14
TATGTGAA	0.299 ± 0.074
AAGTGATC	0.074 ± 0.034
AATGTGGG	0.142 ± 0.14
AAACAATA	0.234 ± 0.038
GCACGTGC	0.454 ± 0.049
AGCCTCAA	-0.0979 ± 0.089
AGAAACAC	0.00585 ± 0.032

Sequence	PBM 8-mer E-score
AAGTATAT	0.183 ± 0.0083
TAATCACA	0.264 ± 0.042
AAAGGCTA	-0.0552 ± 0.0014
GTTAATAA	0.227 ± 0.066
ATCGTACA	0.159 ± 0.048
ATCTTGAC	0.00194 ± 0.029
CTACTACA	0.146 ± 0.08
CTCTACCC	0.0459 ± 0.077
ACATGTTC	0.1643 ± 0.00078
ATTCGACG	0.0309 ± 0.1
GCATCAGA	0.0605 ± 0.012
ACGTTATA	0.228 ± 0.019
AATACTAC	0.197 ± 0.038
GGGTGTTA	0.0328 ± 0.0072
GACGCGTA	0.0707 ± 0.061
GGTATCTA	-0.022 ± 0.064
CTCGTACA	0.041 ± 0.08
AGTAGCTC	-0.0686 ± 0.0062
GTCAATGA	0.0559 ± 0.0022
ACAATAAC	0.191 ± 0.0039
GAGGTAGA	0.0124 ± 0.047
ACCTAGCG	-0.048 ± 0.057
CCACGTGC	0.463 ± 0.03
CCCATTAA	-0.0202 ± 0.017
GAAGAACA	0.127 ± 0.031

Sequence	PBM 8-mer E-score
CTCCGGAG	-0.227 ± 0.079
AGATTATG	0.00982 ± 0.022
ACGTGTCG	0.237 ± 0.075
CACAACAA	0.205 ± 0.098
AGGTGATG	-0.00343 ± 0.027
CAGTCCGG	-0.297 ± 0.023
ACTGGATC	-0.0849 ± 0.029
CGGTCCAG	-0.279 ± 0.069
TCTAAACA	0.16 ± 0.033
ATACCTCC	-0.0216 ± 0.038
GATTAATA	0.314 ± 0.062
CCCGCCCC	0.273 ± 0.057
AAAAACCT	0.25 ± 0.024
GGGGTGAA	0.0293 ± 0.058
TTACTAAA	0.123 ± 0.07
ACACATGT	0.346 ± 0.023
CAGGATTA	0.0457 ± 0.03
AATTATAT	0.147 ± 0.044
GACAAAAA	0.144 ± 0.007
CACGCGTC	0.208 ± 0.048
ATCAAAAT	0.0188 ± 0.1
CTTCGCAC	0.163 ± 0.037
AAAGGCCG	0.275 ± 0.088
ATTAGATG	0.226 ± 0.051
CGAGATCC	-0.163 ± 0.13

Sequence	PBM 8-mer E-score
GGGTACAA	0.0175 ± 0.13
AATTGGGA	0.239 ± 0.021
CAGTGCAC	-0.103 ± 0.061
AACGAACG	0.0291 ± 0.073
AATTACAA	0.209 ± 0.066
ATTGCAGA	-0.0371 ± 0.034
ATCAAACA	0.29 ± 0.056
AAAGTAGA	0.0577 ± 0.0065
AAAACCTC	0.104 ± 0.039
TGCATTAA	0.277 ± 0.062
AAGTCATT	0.131 ± 0.027
ACTATAGT	0.243 ± 0.03
GGTATTTA	0.173 ± 0.045
GATAAATA	0.149 ± 0.036
TCGTGGCA	0.164 ± 0.017
TGATATAA	0.211 ± 0.09
TACAAAAA	0.285 ± 0.024
GATAACGC	0.105 ± 0.11
AAAAATGG	0.153 ± 0.002
AGGTGCAT	0.0164 ± 0.091
CAAGGCCG	-0.0484 ± 0.016
ATAGTAGG	0.0443 ± 0.12
GACAAATA	0.0845 ± 0.063
CTCGGTCC	-0.2695 ± 0.0006
GTAATATA	0.267 ± 0.012

Sequence	PBM 8-mer E-score
AATACAAG	0.137 ± 0.0018
AGGCACGA	0.109 ± 0.032
TAACGGTA	0.204 ± 0.011
CAAAACCC	0.145 ± 0.0083
AACGCTAG	-0.145 ± 0.08
CAATTCAA	0.0283 ± 0.0014
ATGTAATG	0.2252 ± 0.0016
ATTAGGAC	0.0695 ± 0.13
GTAATACA	0.182 ± 0.082
CATATAAC	0.219 ± 0.048
ACACGTGT	0.469 ± 0.029
AGGCGACA	-0.105 ± 0.11
AATTAGCA	0.159 ± 0.046
AAATCACA	0.203 ± 0.026
AATGGTAA	0.27 ± 0.071
GCGTGTTA	0.195 ± 0.089
CTATCACA	0.169 ± 0.029
AGTTTATG	0.0668 ± 0.014
AATATGGA	0.156 ± 0.017
AATACTAA	0.158 ± 0.052
GGGTTCCA	-0.11 ± 0.023
AACGCGGC	-0.118 ± 0.16
